Screening data deposited in PubChem by several laboratories.
Shown are actives, neighbours in structure and some others; about 2.3% of the full set was active somewhere.
HTR1A agonist: 5-HT1a (human) receptor agonism; CHO 5-HT1a Ga15 NFAT-bla reporter, FRET ratio; 0% basal, 100% maximal reference agonist; 65,000 compounds, 0.56% hits; AID 567; P08908; activation, % at 10 µM;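 active = activation above the screen-wide mean activation plus 3 SD, cut at about 19% in these data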;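 note: 0% = DMSO wells and 100% = 5-CT at EC100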
5HT1E ag: 5-HT1E (human) receptor agonism. 65,000 compounds, 0.69% hits. CHO 5-HT1E Ga15 NFAT-bla reporter, FRET; 0% DMSO wells, 100% control agonist wells. P28566. activation, % at 6 µM;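 active = activation above a set limit, the screen-wide mean activation plus 3 SD, cut at about 8.5% in these data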;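 note: 100% = positive control agonist at 1 µM giving full maximal response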
Target sequence (P28566 whole entry, looked up): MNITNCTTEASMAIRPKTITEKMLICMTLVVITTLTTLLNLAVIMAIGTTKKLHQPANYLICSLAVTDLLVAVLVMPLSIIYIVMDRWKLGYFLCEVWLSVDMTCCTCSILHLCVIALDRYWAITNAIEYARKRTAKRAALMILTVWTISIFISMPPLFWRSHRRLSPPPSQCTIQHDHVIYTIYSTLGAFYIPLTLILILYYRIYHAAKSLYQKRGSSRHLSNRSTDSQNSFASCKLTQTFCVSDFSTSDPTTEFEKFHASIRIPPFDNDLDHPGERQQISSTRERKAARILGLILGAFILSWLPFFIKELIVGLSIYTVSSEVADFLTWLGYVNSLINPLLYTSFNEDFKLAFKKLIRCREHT
mHtt clearance: compounds clearing mutant huntingtin protein; HeLa Exon1htt(103Q)mCFP, aggregate imaging; zero = plate's median compound well; inhibition, % at 1.5 µM; 47,000 compounds, 0.42% hits; AID 853;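 active = inhibition of aggregate fluorescence above about 70%, also judged a hit by eye on the cell image, limit read from the data, passing the limit was not always enough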;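 note: cells exposed to compound for three days before fixation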
5HT1E antag: blocks the human 5-HT1E serotonin receptor | CHO 5-HT1E Ga15 NFAT-bla reporter, FRET, antagonist | P28566 | 65,000 compounds, 0.99% hits | AID 571 | inhibition, % at 6 µM;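 active = inhibition above a set limit, the mean inhibition across every tested compound plus 3 SD, cut at about 29% in these data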;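 note: signal is the 460 over 535 nm emission ratio of beta-lactamase substrate; 0% = agonist plus DMSO wells and 100% = wells without agonist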
5-HT1A blocker: blocks the human serotonin 5-HT1a receptor; inhibition, % at 10 µM; P08908; 62,000 compounds, 0.68% hits; CHO 5-HT1a Ga15 NFAT-bla reporter, antagonist mode;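 active = inhibition above the mean of all tested compounds plus 3 SD, cut at about 43% in these data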;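 note: receptor stimulated by 5-CT agonist at 100 nM near EC80; beta-lactamase reporter measured by ratiometric fluorescence of a cleavable substrate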
* marks the source's active call; other numbers are inactive results.

How did Nc1nnc(Cc2ccc(Cl)c(Cl)c2)s1 do in these assays?
HTR1A agonist: 0.0; 5HT1E ag: 0.2; mHtt clearance: -7.2; 5HT1E antag: 1.4

How did Cn1nnnc1Sc1ncnc2scc(-c3ccc(F)cc3)c12 do in these assays?
HTR1A agonist: 0.5; 5HT1E ag: 0.2; mHtt clearance: -96.6; 5HT1E antag: 47.6*; 5-HT1A blocker: 33.7

How did Cn1c(N)c(C(=O)COC(=O)C2(c3cccc(F)c3)CCCC2)c(=O)n(C)c1=O do in these assays?
HTR1A agonist: -1.9; 5HT1E ag: -0.6; mHtt clearance: -19.0; 5HT1E antag: 12.1; 5-HT1A blocker: 2.1

How did O=C(NCCCO)Nc1ccc2nc(-c3ccco3)c(-c3ccco3)nc2c1 do in these assays?
mHtt clearance: 24.0

How did CC(=O)c1c(C)[nH]c(C(=O)OCCCCN2C(=O)c3ccccc3C2=O)c1C do in these assays?
HTR1A agonist: 3.9; 5HT1E ag: 0.4; 5HT1E antag: 15.3; 5-HT1A blocker: 7.4

Results for CN1CCCC(OC(=O)c2cc(Br)ccc2Cl)C1 (stereo unspecified) ?
HTR1A agonist: -1.2; 5HT1E ag: -0.2; 5HT1E antag: -0.8; 5-HT1A blocker: 2.2

Results for CCc1cc(=O)oc2cc(C)cc(O)c12 ?
HTR1A agonist: -1.9; 5HT1E ag: 0.1; mHtt clearance: 8.3; 5HT1E antag: -9.1; 5-HT1A blocker: -4.9

What do the screens show for `NC(=O)c1cc2ccc(O)cc2oc1=Nc1ccccc1`?
HTR1A agonist: 98.5*; 5HT1E ag: 49.9*; 5HT1E antag: -48.5; 5-HT1A blocker: -321.5

What do the screens show for `CCN(CC)C(=O)CN(C#N)c1nc(NC(C)C)nc(NC(C)C)n1`?
HTR1A agonist: -0.9; 5HT1E ag: -0.1; 5HT1E antag: -11.5

How did CN1CCN(c2nc(-c3ccccc3)c3cc(Cl)ccc3n2)CC1 do in these assays?
HTR1A agonist: 30.2*; 5HT1E ag: 8.0; mHtt clearance: -26.0; 5HT1E antag: -0.5; 5-HT1A blocker: -30.3

What do the screens show for `Clc1ccc(Cn2ncc3c(N4CCCCC4)ncnc32)cc1`?
HTR1A agonist: 3.7; 5HT1E ag: -1.3; mHtt clearance: 19.3; 5HT1E antag: 33.8*; 5-HT1A blocker: 8.6

How did O=S(=O)(NCc1ccc2c(c1)OCO2)c1cnc[nH]1 do in these assays?
HTR1A agonist: -3.4; 5HT1E ag: -0.5; mHtt clearance: -29.6; 5HT1E antag: -0.4; 5-HT1A blocker: 4.4

What do the screens show for `CCCC(c1nnnn1C1CCCC1)N1CCN(c2ccccc2F)CC1` (stereo unspecified)?
HTR1A agonist: 0.5; 5HT1E ag: 3.0; 5HT1E antag: -8.7; 5-HT1A blocker: 23.6

Results for COc1cccc(-n2c(SC3CCOC3=O)nc3ccccc3c2=O)c1 (stereo unspecified) ?
HTR1A agonist: -1.2; 5HT1E ag: -1.0; mHtt clearance: 0.3; 5HT1E antag: 37.0*; 5-HT1A blocker: 14.8

What do the screens show for `O=C(Nc1nc(=O)c2ccccc2s1)c1ccccc1`?
HTR1A agonist: -0.2; 5HT1E ag: 0.2; mHtt clearance: -113.6; 5HT1E antag: 3.4

How did CN(CCNC(=O)c1cn(C)c2ccc(S(=O)(=O)N3CCCC3)cc2c1=O)CCc1ccccc1 do in these assays?
mHtt clearance: 10.7

Results for Cc1cc(C)n(C(=O)c2ccc(C)c(S(=O)(=O)N3CCCC3)c2)n1 ?
HTR1A agonist: -3.9; 5HT1E ag: 0.6; mHtt clearance: 48.8; 5HT1E antag: 0.0; 5-HT1A blocker: -2.5

Results for CN(C)c1ccc(-c2nn3c(C4CCCCC4)nnc3s2)cc1 ?
HTR1A agonist: -0.4; 5HT1E ag: 1.4; mHtt clearance: 4.8; 5HT1E antag: -7.0; 5-HT1A blocker: 4.7

How did COC(=O)Cc1c(C)c2c(O)cc(C)cc2oc1=O do in these assays?
HTR1A agonist: 133.6*; 5HT1E ag: -1.1; mHtt clearance: 44.3; 5HT1E antag: -8.7; 5-HT1A blocker: -4.3

What do the screens show for `Cc1cc(S(=O)(=O)N2CCN(c3ncccn3)CC2)ccc1-n1cnnn1`?
HTR1A agonist: 0.0; 5HT1E ag: 1.3; 5HT1E antag: -4.1; 5-HT1A blocker: -1.8

Results for Cn1c(=O)cc(OCC(=O)NCCCN2CCN(c3cccc(Cl)c3)CC2)c2ccccc21 ?
HTR1A agonist: 0.8; 5HT1E ag: 9.3*; 5HT1E antag: 1.7; 5-HT1A blocker: 27.6

What do the screens show for `CCn1c(=O)cc(SCC(=O)NCCCN2CCN(c3ccccc3F)CC2)c2ccccc21`?
HTR1A agonist: 7.7; 5HT1E ag: 1.2; 5HT1E antag: -11.3; 5-HT1A blocker: 68.6*

Results for CC(=O)Oc1ccc2cc(-c3nc4ccccc4n3C)c(=O)oc2c1 ?
HTR1A agonist: 89.2*; 5HT1E ag: 21.2*; 5HT1E antag: 33.4*; 5-HT1A blocker: -54.0

How did O=C(NCCCN1CCN(c2cccc(Cl)c2)CC1)C1CCC(=O)N1Cc1ccccc1Cl (stereo unspecified) do in these assays?
HTR1A agonist: 6.7; 5HT1E ag: 13.7*; mHtt clearance: 57.8; 5HT1E antag: -5.3; 5-HT1A blocker: 37.0

How did C=CS(=O)(=O)c1ccc(Oc2ccc(S(=O)(=O)C=C)cc2)cc1 do in these assays?
HTR1A agonist: -4.0; 5HT1E ag: -0.6; 5HT1E antag: 102.8*; 5-HT1A blocker: 105.6*

What do the screens show for `CCOC(=O)/C=C/S(=O)(=O)c1ccc(NC(C)=O)cc1`?
HTR1A agonist: -2.7; 5HT1E ag: -1.3; mHtt clearance: 26.1; 5HT1E antag: 89.2*; 5-HT1A blocker: 98.4*

Results for CCOC(=O)c1c(N)c(C#N)cn1-c1ccccc1 ?
HTR1A agonist: -1.6; 5HT1E ag: 0.1; mHtt clearance: 30.9; 5HT1E antag: 6.2; 5-HT1A blocker: -4.6

Results for CCOc1ccc(NC(=O)c2oc3ccccc3c2NC(=O)C(C)C)cc1 ?
HTR1A agonist: -1.7; 5HT1E ag: 0.2; 5HT1E antag: 2.9; 5-HT1A blocker: -23.5

Results for CN(C)CCCN1C(=O)C(=O)/C(=C(/O)c2ccc3c(c2)OCCO3)C1c1ccccn1 (stereo unspecified) ?
HTR1A agonist: 80.7*; 5HT1E ag: -0.3; 5HT1E antag: 1.5; 5-HT1A blocker: -1.4

Results for Nc1nonc1C(=O)NCCNCc1cc(Br)ccc1OCc1ccc(F)cc1 ?
HTR1A agonist: -0.8; 5HT1E ag: -0.3; 5HT1E antag: 10.1; 5-HT1A blocker: 49.4*

Results for Cc1nc(N2CCN(C)CC2)c2c(C)c(C(=O)Nc3ccc(F)cc3)sc2n1 ?
HTR1A agonist: 0.5; 5HT1E ag: 20.3*; 5HT1E antag: -8.5; 5-HT1A blocker: -7.9

How did COc1cccc(CNC(=O)c2ccccc2N)c1 do in these assays?
HTR1A agonist: -1.9; 5HT1E ag: 0.4; mHtt clearance: 81.5*; 5HT1E antag: -4.8; 5-HT1A blocker: -11.7

What do the screens show for `CCCN(C#N)c1nc(NCC)nc(NC(C)C)n1`?
HTR1A agonist: -0.6; 5HT1E ag: 0.8; mHtt clearance: -25.8; 5HT1E antag: 28.6*; 5-HT1A blocker: 8.3

What do the screens show for `CN(C)S(=O)(=O)c1cccc(-c2nnc(SCc3ccc4c(c3)OCCO4)o2)c1`?
HTR1A agonist: 2.7; 5HT1E ag: 1.7; 5HT1E antag: -26.4; 5-HT1A blocker: -17.2

How did Cc1ncc(CO)c2c1OC(C)(C)OC2 do in these assays?
HTR1A agonist: 26.7*; 5HT1E ag: -1.1; 5HT1E antag: 3.6; 5-HT1A blocker: 2.5
